Results from PubChem BioAssay AID739 (SRMLSC, 2007).
Out of some 98,000 compounds screened, about 880 (0.9%) were called active. The entries come from a sample that favours actives as a whole. Values without a mark were called inactive. Rule as the data show it: active = inhibition above about 30%; inactive = the rest.

Assay: phenotypic screen on post-Golgi transport, primary screen (AID 739);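 also: yeast cells grown in 1536-well plates; yeast grown about 18 h at 30C before absorbance read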
Settings: post-Golgi transport phenotypic cell assay; at 10 µM; active compounds read high

Row | Compound | inhibition
1 | CCCC(=O)Nc1ccc(Cl)c(NC(=O)c2ccc(Br)o2)c1 | 0.4%
2 | O=C(CSc1nnc(-c2ccccc2)o1)N1CCOCC1 | 8.7%
3 | CCc1c(C)sc(NC(=O)c2ccc(Br)o2)c1C(=O)OC | 2.81%
4 | CCC1(C)Cc2c(sc3nc(SC)nc(N)c23)CO1 (centres undefined) | -2.83%
5 | CCOC(=O)c1cc2c(ccn2C)n1CC(=O)N1CCC(C)CC1 | 1.25%
6 | FC(F)Oc1ccccc1C1CC(c2ccc(Br)s2)Nc2ncnn21 (centres undefined) | 39.4% (active)
7 | O=C(c1cccnc1NCc1ccccc1)N1CCOCC1 | -0.34%
8 | O=C1c2ccccc2C(=O)N1CCC(c1ccccc1)c1ccco1 (centres undefined) | -1.67%
9 | Cc1cc(-c2ccc(/C=N/n3cnnc3)o2)c([N+](=O)[O-])cc1C | 59.7% (active)
10 | COc1ccc(/C=C2/S/C(=N/N=C3\CC4CCC3(C)C4(C)C)NC2=O)cc1 (centres undefined) | -0.32%
11 | Cn1c(-c2sc3cc(C(F)(F)F)cnc3c2-c2ccccc2)n[nH]c1=S | -3.98%
12 | Cc1cc(C)c([N+](=O)[O-])cc1-c1ccc(/C=N/NC(=O)c2nonc2N)o1 | -6.17%
13 | C=C(C)COc1ccc(-c2n[nH]c(C)c2-c2ccccc2OC)c(O)c1 | -7.36%
14 | Cc1cc(C)cc(OCC(=O)Nc2nc3ccc([N+](=O)[O-])cc3s2)c1 | -4.35%
15 | CCCCN=C1N/C(=C\c2ccco2)C(=O)N1c1ccccc1 | 1.56%
16 | COc1ccc(-c2ccc(Nc3ccc(S(=O)(=O)N4CCCC4)cc3)nn2)cc1OC | 1.55%
17 | CCOC(=O)/C(=C\c1ccc([N+](=O)[O-])cc1)C(=O)c1cc(C(C)=O)c(Nc2ccccc2)s1 | 64.9% (active)
18 | CC(C)NC(=O)C(=O)NCCN1CCN(S(=O)(=O)c2ccc(Cl)cc2)CC1 | 1.12%
19 | O=C(NCc1ccccc1)C1CCCN(S(=O)(=O)c2cccs2)C1 (centres undefined) | 0%
20 | Cc1nonc1NC(=O)c1ccccc1Br | -12.3%
21 | CCn1c(/C=C/c2ccc([N+](=O)[O-])o2)nc2ccccc2c1=O | 76.6% (active)
22 | CCC(=O)NC(Nc1cc(C)ccn1)(C(F)(F)F)C(F)(F)F | 6.28%
23 | CNS(=O)(=O)c1cnccc1N1CCN(c2cccc(C)c2)CC1 | -3.21%
24 | Cc1cc2cc3c(cc2nc1SCC(=O)Nc1c(C)cccc1C)CCC3 | -0.36%

Row | Compound | inhibition
25 | CC1(C)CCCC2=C1CC1C(=O)N(c3ccccc3)C(=O)C1C2 (centres undefined) | -1.13%
26 | COc1ccc(-c2cc(C(F)(F)F)nc(S(C)(=O)=O)n2)cc1OC | 54.9% (active)
27 | CCOc1cccc(C(=O)Nc2cccnc2)c1 | 31% (active)
28 | Cc1ccc(SCC(=O)Nc2ncc(C)s2)cc1 | -7.09%
29 | O=C(NC1CCN(Cc2ccccc2)CC1)c1ccccc1F | 1.69%
30 | N/C(=N\OC(=O)CCC1CCCCC1)c1ccccn1 | 13.9%
31 | CCN1CCN(c2c(Cl)cccc2NC(=O)c2ccc(Br)o2)CC1 | 30.4% (active)
32 | COC(=O)c1c(NC(=O)c2cccs2)sc2c1CCCC2 | 3.23%
33 | CCOc1ccccc1NC(=O)Nc1cc(OC)ccc1OC | 1.32%
34 | CCC(=O)c1ccc(OCC(O)CN2CC(C)OC(C)C2)cc1 (centres undefined) | 2.21%
35 | CC1=CC(C)(C)N(C(=O)CSc2nnc(-c3ccccc3)o2)c2ccc(C)cc21 | 101% (active)
36 | Cn1ccs/c1=N\S(=O)(=O)c1ccc(C(C)(C)C)cc1 | -6.14%
37 | CC(=O)c1cc(NC(=O)c2ccccc2)c(=O)oc1/C=C/N(C)C | -1.13%
38 | O=C1c2cccc3cc(Br)cc(c23)C(=O)N1Nc1ccccc1 | -2.04%
39 | O=C(CCCCCn1c(=O)[nH]c2ccccc2c1=O)NCCc1c[nH]c2ccccc12 | -3.35%
40 | O=C(COc1ncnc2c(Cl)cc(Cl)cc12)N1CCN(S(=O)(=O)c2ccccc2)CC1 | 18.3%
41 | O=C(Nc1ccc(Cl)cc1)c1cc2nc(C3CC3)cc(C(F)(F)F)n2n1 | 12%
42 | COc1ccc2c(Cl)c(C(=O)NCc3ccco3)sc2c1 | -10.7%
43 | O=C(NCCc1ccccc1)/C(=C\c1ccc([N+](=O)[O-])cc1)NC(=O)c1ccccc1 | 4.97%
44 | CC1(C)Cc2c(sc3nc(SCC(=O)NCc4ccccc4)n(-c4ccccc4)c(=O)c23)CS1 | 8.61%
45 | CC(C)Cc1oc(C(=O)O)cc1CN | -3.35%
46 | COc1ccc(C(=O)Nc2ncc3c(n2)-c2ccccc2CC3)cc1 | 16.5%
47 | CCc1c(-c2ccccc2)nc(N)c(C#N)c1-c1cccs1 | 2.36%
48 | CC(=O)Nc1ccccc1C(=O)C(=O)Nc1ccc(F)cc1 | -1%

Row | Compound | inhibition
49 | CCN1CCN(C(=O)c2cc3cc4ccc(OC)cc4nc3s2)CC1 | 1.48%
50 | O=C(Nc1cccc(Cl)c1)Nc1nnc(-c2ccccc2)o1 | -5.96%
51 | O=C(CSc1ccc(/C=N/NC(=O)c2cccc(F)c2)o1)Nc1ccccc1 | -2.85%
52 | COc1ccc(C2CC(c3ccccc3)Nc3ncnn32)cc1 (centres undefined) | 4.34%
53 | Cc1ccccc1/[N+]([O-])=C/c1ccncc1 | -1.29%
54 | Cc1cc(NC(=O)/C=C/C(=O)N(c2ccccc2C)C(C(=O)NC2CCCC2)c2ccc(F)cc2)no1 (centres undefined) | 0.32%
55 | COc1ccc(C(=O)NC(=S)NNC(=O)CCc2ccccc2)cc1 | 0.19%
56 | OC(COc1cccc2ccccc12)CN1CCN(c2ccccn2)CC1 (centres undefined) | 3.42%
57 | Cn1nc([N+](=O)[O-])nc1Sc1ccc(C(C)(C)C)cc1 | 0.31%
58 | Cc1cc(C)c2nc(NC(=O)C3CCCO3)sc2c1 (centres undefined) | -4.03%
59 | Cc1noc(/C=C/c2ccco2)c1S(=O)(=O)N1CCC(C(=O)N2CCc3ccccc32)CC1 | -4.89%
60 | CCCc1noc2c1/C(=N\O)CCC2 | 13.6%
61 | Cc1ccc(C(=O)c2c(NC(=O)c3ccccc3)sc(C)c2C)cc1 | 0%
62 | COC(=O)c1ccccc1OCC(=O)N1CCN(c2ccc(Cl)cc2)CC1 | 5.12%
63 | Cc1ccc(OCC(O)CN2CCN(CC(O)COc3ccc(C)cc3Cl)CC2)c(Cl)c1 (centres undefined) | 67.9% (active)
64 | CCN(CC)CCCNC(=O)CCc1ccccc1 | 3.7%
65 | Cc1nc(Cl)c2oc3ccccc3c2n1 | 12.3%
66 | Cc1ccc(NC(=O)COc2ccc(-n3ccnc3)cc2)cc1Cl | 48.8% (active)
67 | Cc1nn(CC(=O)Nc2nc3ccccc3s2)c(C)c1[N+](=O)[O-] | -1.92%
68 | C=CCCC(=O)Nc1nc(C)c(-c2csc(Nc3ccc(Cl)cc3)n2)s1 | 12.8%
69 | COc1ccc(NC(=O)Nc2ccc3nc(C)c(C)nc3c2)cc1 | -7.69%
70 | COCCn1c(SCc2nc3cc(OC)c(OC)cc3c(=O)[nH]2)nnc1-c1ccncc1 | 6.95%
71 | COc1cccc(NC(=O)C2CCCN2C(=O)OCc2ccccc2)c1 (centres undefined) | 32% (active)
72 | COc1ccc(NC(=O)/C(Cl)=C(/Cl)S(=O)Cc2ccc(C)cc2)cn1 (centres undefined) | 107% (active)

Row | Compound | inhibition
73 | Cc1cc(N/C=C\C(=O)c2ccc(Cl)c(Cl)c2)no1 | -4.69%
74 | CCC(=O)Nc1cccc(NC(=O)c2cccnc2)c1 | -2.1%
75 | CC(C)CCNc1nc(N2CCCC2)c2c(c1C#N)CCN(C)C2 | -1.14%
76 | OC(COc1cccc(OCC(O)CN2CCCC2)c1)CN1CCCC1 (centres undefined) | -2.18%
77 | CCCOc1cc(C)c(S(=O)(=O)n2nnc3ccccc32)cc1C | 0.66%
78 | O=S(=O)(c1ccc(F)cc1)n1ccc(-c2cnc(-c3ccccc3)s2)n1 | -10%
79 | COc1ccc(Br)cc1S(=O)(=O)N1CCN=C1C | 31.5% (active)
80 | CCOC(=O)N1CCC(Nc2c(NCCCN3CCN(CC)CC3)c(=O)c2=O)CC1 | -3.44%
81 | COc1ccc(-c2csc3nc(-c4ccccc4F)oc(=O)c23)cc1OC | 6.4%
82 | COC(=O)C(C(=O)Nc1cccc(C)n1)C1CCCCCC1 (centres undefined) | -2.06%
83 | COc1ccc(C2CC(=O)Nc3cc(C)c(C)cc32)c(OC)c1OC (centres undefined) | 11.7%
84 | Cc1nc2ccccc2c(=O)n1CCCn1ccnc1 | 2.21%
85 | CC(C)C(NS(=O)(=O)c1cccs1)C(=O)Nc1nc(C(C)(C)C)cs1 (centres undefined) | 7.03%
86 | O=S(=O)(c1cnccc1N1CCN(/N=C/c2ccc(Br)cc2)CC1)N1CCCCC1 | 49.6% (active)
87 | N#Cc1nc(COc2ccc(-c3ccccc3)cc2)oc1NCc1cccnc1 | 99.8% (active)
88 | COc1ccc(N2CCN(Cc3cc(=O)oc4ccc5ccccc5c34)CC2)cc1 | 14.4%
89 | CCCc1ccc(-c2c(C)sc(NC(=O)c3ccnn3C)c2C#N)cc1 | -9.37%
90 | Fc1ccc(-n2c(Cc3ccccc3)nnc2SCc2nc(-c3ccc(Cl)cc3)no2)cc1 | -6.61%
91 | O=C1C=C(c2ccc(Cl)cc2)C(=O)N1Nc1ccccc1 | 106% (active)
92 | O=C(CCS(=O)(=O)c1cccc2nsnc12)N1CCN(c2ccccc2F)CC1 | 6.04%
93 | CC(C)Cc1nc(N2CCOCC2)c(C#N)c2c1CCC2 | 35% (active)
94 | COc1cccc(OCC(O)CN2CCN(CCO)CC2)c1 (centres undefined) | 3.01%
